From ChEMBL document CHEMBL3988442, “University of Dundee, Small-Polar-MMV Screening Library” (2021) come the findings set out here.

The target of assay [1] is T1, Aspartate--tRNA(Asp/Asn) ligase (Mycobacterium tuberculosis (strain ATCC 25618 / H37Rv)) (UniProt P9WFW3). Also: in the data most compounds retested in dose-response had high values.
T1 sequence (whole entry): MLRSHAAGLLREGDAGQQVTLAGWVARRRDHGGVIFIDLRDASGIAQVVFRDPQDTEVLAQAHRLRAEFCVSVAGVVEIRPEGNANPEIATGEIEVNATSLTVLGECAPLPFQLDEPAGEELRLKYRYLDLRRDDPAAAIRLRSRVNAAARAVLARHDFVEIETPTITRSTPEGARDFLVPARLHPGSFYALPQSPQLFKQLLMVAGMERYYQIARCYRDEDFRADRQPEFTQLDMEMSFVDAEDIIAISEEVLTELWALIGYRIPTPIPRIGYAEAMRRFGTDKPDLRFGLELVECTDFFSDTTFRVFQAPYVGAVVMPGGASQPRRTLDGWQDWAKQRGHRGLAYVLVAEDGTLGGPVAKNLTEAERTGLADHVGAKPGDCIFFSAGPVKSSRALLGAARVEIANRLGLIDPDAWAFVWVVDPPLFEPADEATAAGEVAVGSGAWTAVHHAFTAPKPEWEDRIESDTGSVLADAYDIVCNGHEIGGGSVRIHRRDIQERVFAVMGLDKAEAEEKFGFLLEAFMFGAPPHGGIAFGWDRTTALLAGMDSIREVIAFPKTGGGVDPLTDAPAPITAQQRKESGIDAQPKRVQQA
Put plainly: Assay for Asp RNA synthetase-1 from Mycobacterium tuberculosis. The class given is functional. The arrangement: scale not given: direction of the effect not stated beside the values. The following applies: 30 µM.

The target in assay [2] is Shiga toxin 2 (Escherichia coli O157:H7) (UniProt P09385+P09386). Put plainly: E. coli 0.157:H7 Shiga Toxin SOP - stx2 screening assay. The following applies: 30 µM. The class given is functional. The arrangement: scale not given: direction of the effect not stated beside the values.

For `CC(C)(C)n1ncc2c1NC(=O)CC2c1ccccc1` (configuration not stated), the Percent Effect is -5% in assay [1] and 22% in assay [2].
`CN1CC(C(=O)NC(C)(C)C)CC1=O` (configuration not stated): the Percent Effect is 0.616% in assay [1] and -21.3% in assay [2].
The like results for `O=C(CCc1ccc(O)cc1)N1CCC(Cc2ccc(CO)cc2)C1` (configuration not stated) were, in that order, -0.39% and -14.8%.
Take `O=C(c1cccc2cccnc12)N1CCCN(c2cccnn2)CC1`: the Percent Effect was -6.72% in assay [1] and 3.11% in assay [2].
Take `O=C(CCn1cccn1)N1C[C@@H]2CC[C@H](C1)N(Cc1ccccn1)C2=O`: the Percent Effect stood at 0.301% in assay [1] and 3.51% in assay [2].
With `Cc1ccc(CN(Cc2ccccn2)C2CC(C)(C)NC(C)(C)C2)s1`, the Percent Effect in assay [1] is -5.4%; in assay [2] it was 15.6%.
For the compound `CCS(=O)(=O)N1CCc2c(cccc2NC(=O)NCCOC)C1`, the Percent Effect came to 5.42% in assay [1] and 6.78% in assay [2].
In the case of `CN(C(=O)c1cc(Cl)c[nH]1)C1CCN(c2ccccn2)CC1`, the Percent Effect in assay [1] is -6.49%; in assay [2] it was 1.72%.
For `COc1ncccc1C(=O)N1CCN(C(=O)Cc2ccccn2)CC1`, the Percent Effect in assay [1] was 4.26%; in assay [2] it was -53.3%.
Consider `CC(C)C(=O)N1CCCC(c2ncncc2-c2ccncc2)C1` (configuration not stated), for which the Percent Effect is -3.04% in assay [1] and -34.6% in assay [2].
Turning to `Cc1ccc2nc(C3CCN(CCO)CC3)nn2c1`, the Percent Effect in assay [1] was 2.18%; in assay [2], -3.64%.
The like results for `COc1ccccc1N1CCC(CNCc2cccc(C#N)c2)C1` (configuration not stated) were, in that order, 13.3% and 2%.
In the case of `CC(C)(O)CN1CCN(C(=O)c2cc3ccccc3c(=O)[nH]2)CC1`, the results for the Percent Effect in assay [1] and in assay [2] were -2.19% and -6.56%, respectively.
For `COc1ccc(S(=O)(=O)N2CCC(S(C)(=O)=O)CC2)cc1C` the same measures were 1.12% and -1.05%.
As for `COc1ccc(CN(C)CC2(O)CCN(C(=O)c3cccn3C)C2)cc1` (configuration not stated), the results for the Percent Effect in assay [1] and in assay [2] were 2.04% and -5.84%, respectively.
Consider `O=C(NCCN1CCCc2ccccc21)c1scnc1Cl`, for which the Percent Effect in assay [1] was -4.16%; in assay [2], 0.202%.
In the case of `FC(F)(F)Cn1ccnc1CN1CCCC1c1noc(C2CC2)n1` (configuration not stated), the Percent Effect in assay [1] is 11.5%; in assay [2], -34%.
For `Cc1cc(N2CCCCCC2)n2nc(C)c(C)c2n1` the same measures were 0.167% and 19.6%.
With `CC(=O)Nc1nc(C(=O)N2CCCC(n3ccnc3)C2)cs1` (configuration not stated), the Percent Effect in assay [1] was -1.21%; in assay [2] it was 0.121%.
`Cc1nc(CN(C)C2CCN(CC(=O)N3CCOCC3)C2)no1` (configuration not stated): the Percent Effect in assay [1] turned out to be 5.36%; in assay [2], 11.2%.
For `COc1ccccc1NC(=O)CSC1CCc2ccccc2NC1=O` (configuration not stated), the Percent Effect in assay [1] was -0.871%; in assay [2], -1%.
Take `CC(=O)N1CCCN(C(=O)CCc2c(C)noc2C)CC1`: the Percent Effect in assay [1] is -5.26%; in assay [2], 2.24%.
Turning to `Cc1nc(C)c2c(n1)CCN(C(=O)CC1CC1)CC2`, the Percent Effect in assay [1] was -2.64%; in assay [2] it was -5.99%.
For the compound `O=C(c1cnccn1)N1CCOC2(CCN(Cc3ccsc3)CC2)C1`, the values for the Percent Effect in assay [1] and in assay [2] were -1.8% and -12.9%, respectively.
With `O=C(NCC1CCOCC1)[C@H]1C[C@@H]2CCN(Cc3ccncc3)C[C@@H]2O1`, the results for the Percent Effect in assay [1] and in assay [2] were 2.48% and -19.5%, respectively.
On to `Cc1ccccc1CN1CCC(NCC2CNc3ccnn3C2)CC1` (configuration not stated), for which the Percent Effect was 0.127% in assay [1] and -38.1% in assay [2].
For `COc1cnc(N2CCC(Oc3ccccc3OC)(C(=O)O)CC2)nc1` the same measures were -1.16% and -0.671%.
The like results for `O=C(c1cscn1)N1C[C@H]2CCCC(OCc3cccnc3)[C@H]2C1` (some centres not stated) were, in that order, 6.49% and -13.5%.
As to `COC(=O)c1cccc(NC(=O)CN2CCN(S(C)(=O)=O)CC2)c1`, the results for the Percent Effect in assay [1] and in assay [2] were 1.93% and 10.4%, respectively.
Take `CS(=O)(=O)NC1CCN(C(=O)NCCNc2ccccn2)CC1`: the Percent Effect in assay [1] is 3.96%; in assay [2] it was 19.1%.
Turning to `CCc1ccc(C(=O)N2CCN(CC(C)O)CC2)o1` (configuration not stated), the Percent Effect in assay [1] turned out to be 0.745%; in assay [2] it was 5.26%.
Regarding `COCCOCc1cccc(NC(=O)N2CCCC2c2ccncc2)c1` (configuration not stated), the Percent Effect in assay [1] was -1.56%; in assay [2], 18.6%.
For `CN1CCN(C(=O)c2cnc3c(cnn3C3CCCC3)c2)CC1` the same measures were -4% and -2.45%.
For `c1ncn(CC2CN(CC3CCCC3)CCO2)n1` (configuration not stated) the same measures were 2.9% and -0.78%.
For the compound `Cc1nn(C)c(C)c1C1CCCN1Cc1cccc(C(N)=O)c1` (configuration not stated), the Percent Effect in assay [1] is -1.14%; in assay [2], -1.22%.
`O=C(NCC1CC1)N1CCN(Cc2ccc3c(c2)OCCO3)CC1`: the figures for the Percent Effect in assay [1] and in assay [2] were 0.365% and 16.2%, respectively.
For `O=C(c1ccsc1)N1CC[C@H]2C[C@@H](c3nnc(C4CC4)o3)O[C@@H]2C1` the same measures were 0.51% and -18.9%.
As to `CC(C)c1nnc2n1CCN(CC(=O)N1CCc3ccccc3C1)C2`, the Percent Effect in assay [1] was -3.72%; in assay [2] it was -17%.
Turning to `Cc1c(C(=O)NCC2CCCO2)nnn1-c1cccc2c1CCN(C)C2` (configuration not stated), the Percent Effect is 3.06% in assay [1] and -26.5% in assay [2].
`OC(COCc1ccccc1F)CN1CCc2c(ncn2C2CC2)C1` (configuration not stated): the Percent Effect is -6.48% in assay [1] and -4.88% in assay [2].
Turning to `COCc1cnc2n1CCN(C(=O)C1=CCCCC1)C2C` (configuration not stated), the Percent Effect was -0.348% in assay [1] and -61.5% in assay [2].
For `CCN1C(=O)CCCC12CCCN(C(=O)c1cnccn1)C2` (configuration not stated), the results for the Percent Effect in assay [1] and in assay [2] were 0.865% and -10.9%, respectively.
For `CCOc1ccc(Cl)c(C(=O)NCc2ccc(C(=O)NC)cc2)n1` the same measures were -2.66% and 13%.
In the case of `O=C(COc1cccc2c1CCC2=O)NCCSc1ccccc1`, the Percent Effect in assay [1] was 3.02%; in assay [2], -30.6%.
As for `COc1ccc(CN2CCN(C(C)c3nc(C4CC4)no3)CC2)cc1` (configuration not stated), the Percent Effect in assay [1] is -3.61%; in assay [2], 0.241%.
For `O=S(=O)(Cc1ccccc1)NCC1CCN(c2cnccn2)CC1` the same measures were 2.52% and 11.3%.
